# Compound activity from PubChem BioAssay.
# Only some compounds are listed: those with a hit (about 6.8% of all), similar ones and a draw of the others.
# PMK inhibit – blocks S. pneumoniae phosphomevalonate kinase; hit rate 0.49% among 65,000; purified PMK, PK/LDH-coupled NADH absorbance 340 nm; inhibition, % at 10 µM; AID 539;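 active means top-ranked compounds by inhibition in the single 10 µM screen, taking a fixed number of the strongest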
# Fluor 339 460 – intrinsic fluorescence of library compounds, ex339/em460 – biochemical, MLSMR library, data from DPM-DC assay, artefact control, profiling panel; compound autofluorescence, ex339/em460 nm, NADH buffer; active compounds read high; 1 = no-compound wells, NADH background; fluorescence fold increase at 10 µM; hit rate 5.5% among 65,000; AID 709;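 active means at 10 µM, mean starting fluorescence two-fold or more over control wells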;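 further: signal is the first read of a kinetic run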
# DPM-DC inhibit – S. pneumoniae DPM-DC inhibition. calls only at 10 µM. hit rate 0.49% among 65,000. purified DPM-DC, PK/LDH coupled NADH fluorescence;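 active means the 320 compounds with the highest percent inhibition in the single-dose primary screen, excluding strongly autofluorescent ones, cut at about 32% in these data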;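 further: kinetic rate of NADH fluorescence loss reporting ADP formed by the decarboxylase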
# Abs 340nm – absorbance at 340 nm | compound absorbance at 340 nm, fold over control | fold change at 10 µM | 65,000 tested, under 10 active | AID 708;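 active means at 10 µM dose, initial 340 nm absorbance at least 2 fold that of control wells; inactive means change under 2 fold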;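 further: initial absorbance extrapolated from kinetic A340 decline of NADH oxidation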
# NADH enzymes – blocks coupling enzymes of NAD/NADH assays; coupled PK/LDH NADH assays, four targets; hit rate 0.02% among 65,000; AID 774; IC50, µM (series often up to 10 µM);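 active means single-dose screening hits from any of four coupled enzyme assays that gave an IC50 when retested across doses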;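 further: the DPM-DC format reads NADH fluorescence rather than 340 nm absorbance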
# MK inhibit – inhibitors of Streptococcus pneumoniae mevalonate kinase. purified MK, PK/LDH-coupled NADH absorbance 340 nm. inhibition, % at 10 µM. hit rate 0.48% among 65,000. AID 555;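 active means ranked among the strongest by inhibition in the single 10 µM screen, a fixed top-ranked set picked for dose follow-up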
# Hits are given with their value; – = inactive; · = no result given; + = active, no number.
SMILES,PMK inhibit,Fluor 339 460,DPM-DC inhibit,Abs 340nm,NADH enzymes,MK inhibit
Cc1ccc2c(c1)N(CC(=O)NCc1cccs1)C(=O)CO2,–,–,–,–,–,–
COCCCn1c(=NC(=O)c2ccncc2)c(C#N)cc2c(=O)n3cccc(C)c3nc21,–,3.92,·,–,–,–
CCc1cc2c(=O)c(-c3nc4ccccc4n3C)c(COCC(=O)O)oc2cc1O,–,–,–,–,–,–
O=C(CCn1nnc(-c2cccs2)n1)NC1CCCCC1,–,–,–,–,–,–
CCOc1ccc2[nH]c(=O)c(CN(Cc3cccs3)Cc3nnnn3C(C)(C)C)cc2c1,–,2.38,–,–,–,–
CCOC(=O)CSc1nc(C2CC2)nc2ccccc12,–,–,–,–,–,–
CCOC(=O)c1cc2c(=O)[nH]ccc2nc1C,–,3.7,·,–,–,–
CCOc1ccccc1Oc1coc2cc(O)ccc2c1=O,–,4.7,·,–,–,–
Cc1c(O)ccc2c3c(c(=O)oc12)CCCC3,–,3.89,·,–,–,–
CCCc1cc(C(=O)Nc2sc3c(c2C(=O)OCC)CCCC3)no1,–,2.1,·,–,–,–
CCCc1cc(-c2[nH]ncc2-c2ccc3c(c2)OCCCO3)c(O)cc1O,–,–,–,–,–,–
O=C(c1cccc2c1C(=O)N(Cc1cccnc1)C2)N1CCN(c2ccccc2)CC1,–,–,–,–,–,–
Cc1ccc2c(c1)c1ncnc(N3CCN(c4ccccc4)CC3)c1n2C,–,–,–,–,–,–
N#Cc1nc(-c2ccco2)oc1N1CCN(c2cccc(Cl)c2)CC1,–,–,–,–,–,–
CCc1cc(=O)oc2cc(OCC(=O)O)c(Cl)cc12,–,2.4,–,–,–,–
Cc1cnc(-c2nnc(N(C)C(=O)C3CCCO3)s2)cn1 (stereo not drawn),–,2.3,–,–,–,–
CCCOc1ccc(-c2nnn(CC(=O)Nc3cccc(C(=O)OC)c3)n2)cc1,26,–,–,–,–,–
O=C(C1CCC1)N1CCN(Cc2ccccc2)CC1,–,–,–,–,–,–
c1ccc2c(c1)nnn2Cc1nnc2sc(-c3ccc4c(c3)OCCO4)nn12,–,2.9,+,–,–,–
CCCc1cc(=O)oc2c(CN3CCN(C)CC3)c(O)c(Cl)cc12,–,2.3,·,–,–,–
CCCCn1c(=O)[nH]c(=O)c2c1nc(-c1ccc(C#N)cc1)n2C1CCCC1,–,5.2,·,–,–,–
CC(=O)c1c(C)nn(CC(O)Cn2c3c(c4cc(C)ccc42)CCCC3=O)c1C (stereo not drawn),–,5.2,·,–,–,–
COC(=O)c1ccc2c(c1)N(Cc1nc(-c3ccc(Cl)cc3)oc1C)C(=O)C1CCCN21 (stereo not drawn),–,3.7,–,–,–,–
CC1CCN(C(=O)CSc2nnc(Cc3cc(=O)[nH]c(=O)[nH]3)n2-c2ccc(Cl)cc2)CC1,–,–,–,–,–,–
O=C(NC12CC3CC(CC(C3)C1)C2)c1ccccc1O,–,2.2,–,–,–,–
SMILES,PMK inhibit,Fluor 339 460,DPM-DC inhibit,Abs 340nm,NADH enzymes,MK inhibit
CC1CCC(NC(=O)CN2C(=O)C3CCCN3c3ncc(Cl)cc32)CC1 (stereo not drawn),–,2.3,–,–,–,–
CCOC(=O)C1CCN(C(=O)C2CCN(S(=O)(=O)c3cccc4cccnc34)CC2)CC1,–,–,–,–,–,–
O=S(=O)(NC1CCCCC1)c1ccc(Br)cc1,–,–,–,–,–,–
O=C1OC(Nc2ccc(Br)cn2)c2ccccc21 (stereo not drawn),–,–,–,–,–,–
CCCCn1c2nc3ccccc3nc2c2c(=O)n(CCC)cnc21,–,3.86,·,–,–,–
CCCC(=O)Nc1cccc(C(=O)Nc2nccs2)c1,–,–,–,–,–,–
O=C1c2ccccc2NC2CCCCCN12 (stereo not drawn),–,3,·,–,–,–
COCc1cc(C)nc(N)c1C#N,–,–,·,–,–,–
COc1nc(-c2ccc(Cl)cc2)ccc1-c1noc(-c2ccncc2)n1,–,2.8,–,–,–,–
COCCN1C(=O)C(=O)/C(=C(/O)c2ccc(OCC(C)C)cc2)C1c1cccnc1 (stereo not drawn),–,–,–,–,–,–
Cc1occc1-c1nnc(SCC(=O)NC(C)(C)C)n1C(C)c1ccccc1 (stereo not drawn),–,–,–,–,–,–
O=c1cc(-c2ccc3c(c2)OCO3)oc2ccccc12,–,3.65,·,–,–,–
c1cc(CSc2nnc(-c3ccc4c(c3)OCO4)o2)ccn1,–,–,–,–,–,–
c1ccc2c(c1)oc1c(N3CCN(Cc4ccc5c(c4)OCO5)CC3)ncnc12,–,–,–,–,–,–
O=C(Cn1nc(C(F)(F)F)c2c1CCC2)N1CCN(c2ccccc2)CC1,–,–,–,–,–,–
CCOC(=O)N1CCC(NC(=O)C2CCN(c3ccc(N4CCOCC4)nn3)CC2)CC1,–,4.87,·,–,–,–
O=C(COc1ccc(S(=O)(=O)NC2CCCCC2)cc1)NCc1ccccn1,–,–,–,–,–,–
CCC1C(=O)n2nc(-c3ccccc3)cc2N=C1C (stereo not drawn),–,2,–,–,–,–
COC(=O)c1ccccc1NS(=O)(=O)c1ccc2c3c(cccc13)C(=O)N2,–,2.8,–,–,–,–
O=c1c2[nH]c3ccccc3c2ncn1CCN1CCCCC1,–,2.1,–,–,–,–
COCC(COCCCNC(=O)Nc1ccc(Br)cc1)OC (stereo not drawn),–,–,–,–,–,–
CCOc1ccc2[nH]c(C)c(CN3CCOCC3)c(=O)c2c1,–,–,–,–,–,–
CC(C)C(O)P(=O)(OCc1ccccc1)c1ccc(N(C)C)cc1 (stereo not drawn),–,–,–,–,–,–
O=C(Nc1ccc(-c2nc3ccccc3o2)cc1)c1ccc2c(c1)OCO2,–,3.6,·,–,–,–
CCCCn1c(Cl)nc2c1c(=O)n(C)c(=O)n2C,–,–,–,–,–,40.0
O=C(O)CCc1nn2c3ccccc3nc2n(CCN2CCCCC2)c1=O,–,4.4,·,–,–,–
Cc1cc(C)n2cc(CSc3nc4cc(Cl)ccc4o3)nc2n1,–,2.1,–,–,–,–
CCn1c2ccccc2c2cc(NC(=O)CCCN3C(=O)CCC3=O)ccc21,–,–,–,–,–,–
